{
  "source": "PubChem BioAssay (NCATS)",
  "note": "Active and inactive are the calls of the source. Calls follow the shape of the dose curve; as a rule, active = well fitted curve in the direction sought with a large enough effect; inconclusive = small, poorly fitted or top-dose-only effect, or effect the other way, or another doubt; inactive = no such curve, though single readings can be large or run the other way.",
  "data": [
    {"assay": "Inducers of the Endoplasmic Reticulum Stress Response (ERSR) in human glioma: Validation (AID 504836)", "conditions": "human glioma cells, ER stress response reporter; series mostly up to 38.3 µM", "procedure,_shortened": "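Stably transfected U87-MG glioma cells carrying a GRP78-based luciferase sensor; 16 h compound incubation. Luminescence end-point read 10 min after Bright-Glo addition at room temperature.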", "values": [
      {"smiles": "CCCOc1ccccc1-c1nc2n[nH]nc2c(=O)[nH]1", "outcome": "inactive"},
      {"smiles": "Brc1c(NC2=NCCN2)ccc2nccnc12", "outcome": "inactive"},
      {"smiles": "OCc1cc(C(O)CNCCCCCCOCCCCc2ccccc2)ccc1O", "note": "(stereo not given)", "outcome": "inactive"},
      {"smiles": "CC(C(=O)O)c1ccc(CC2CCCC2=O)cc1", "note": "(stereo not given)", "outcome": "inactive"},
      {"smiles": "Cc1cc(C(C)(C)C)c(O)c(C)c1CC1=NCCN1", "outcome": "inactive"},
      {"smiles": "OC(CCN1CCCCC1)(c1ccccc1)C1CC2C=CC1C2", "note": "(stereo not given)", "outcome": "inactive"},
      {"smiles": "CC(C)(C)c1ccc(C(O)CCCN2CCC(C(O)(c3ccccc3)c3ccccc3)CC2)cc1", "note": "(stereo not given)", "outcome": "inactive"},
      {"smiles": "CSc1ccc(C(=O)c2[nH]c(=O)[nH]c2C)cc1", "outcome": "inactive"},
      {"smiles": "NC1=NCC2c3ccccc3Cc3ccccc3N12", "note": "(stereo not given)", "outcome": "inactive"},
      {"smiles": "CCN(CC)CCCN(c1ccccc1)C1Cc2ccccc2C1", "outcome": "inactive"},
      {"smiles": "C#CCN(C)Cc1ccccc1", "outcome": "inactive"},
      {"smiles": "COC(=O)C1=C(C)NC(C)=C(C(=O)OC(C)(C)CN(C)CCC(c2ccccc2)c2ccccc2)C1c1cccc([N+](=O)[O-])c1", "note": "(stereo not given)", "outcome": "inactive"},
      {"smiles": "CCc1cccc2c3c([nH]c12)C(CC)(CC(=O)O)OCC3", "note": "(stereo not given)", "outcome": "inactive"},
      {"smiles": "CN(C)CCCN1c2ccccc2Sc2ccc(C(F)(F)F)cc21", "outcome": "inactive"},
      {"smiles": "NS(=O)(=O)c1cc2c(cc1Cl)NC(C1CC3C=CC1C3)NS2(=O)=O", "note": "(stereo not given)", "outcome": "inactive"},
      {"smiles": "O=C1CC2(CCCC2)CC(=O)N1CCCCN1CCN(c2ncccn2)CC1", "outcome": "inactive"},
      {"smiles": "CCCN(CCC)C(=O)C(CCC(=O)O)NC(=O)c1ccccc1", "note": "(stereo not given)", "outcome": "inactive"},
      {"smiles": "CCCCNc1c(C(=O)OCC)c(C)nc2c1cnn2CC", "outcome": "inactive"},
      {"smiles": "CCCCNc1ccc(C(=O)OCCN(C)C)cc1", "outcome": "inactive"},
      {"smiles": "O=C(O)CP(=O)(O)O", "outcome": "inactive"}
    ]}
  ]
}
